Rows were chosen to be rich in hits. Some 2.3% of all compounds tested hit in one or more screens of this group.
ERp5 block: blocks human ERp5 reductase activity on insulin. inhibition, % at 9.99 µM. 350,000 tested, 0.05% active. Q15084. ERp5 insulin aggregation, absorbance 650 nm, 90 min;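 active means mean replicate inhibition above about 25%, with every replicate also reaching it, limit read from the data, passing the limit was not always enough; inconclusive means only one of those two criteria met; inactive means neither criterion met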
PDI inh: PDI (human) enzyme inhibition. P07237. PDI insulin aggregation turbidity, A650, 90 min. inhibition, % at 10 µM. 350,000 tested, 0.052% active. AID 588391;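 active means mean inhibition across replicates of 30% or more, whatever share of single replicates reach that level; inconclusive means mean inhibition below 30% while every single replicate reaches 30%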
DENV2 CPE: DENV2-induced cell death inhibition; DENV2-infected cells, cytopathic effect rescue, plate reader; CPE inhibition, % at 9.99 µM; 350,000 tested, 1.7% active; in the data active means CPE inhibition above about 20%, passing the limit was not always enough; inconclusive means no clear call, values can overlap the other calls; tested in BHK-21 cells;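 further: 0% = median of neutral control wells and 100% = median of positive control wells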
Rtt109 Vps75: inhibitors of Candida albicans Rtt109/Vps75 histone acetyltransferase; Q5AAJ8; purified Rtt109/Vps75, ThioGlo CoA-SH fluorescence, 4 h; 330,000 tested, 0.16% active; inhibition, % at 34.9 µM;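 active means inhibition of at least 50% in every replicate; inconclusive means best replicate reaches 50% inhibition but some replicates fall short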
Target sequence (Q5AAJ8 whole entry, looked up): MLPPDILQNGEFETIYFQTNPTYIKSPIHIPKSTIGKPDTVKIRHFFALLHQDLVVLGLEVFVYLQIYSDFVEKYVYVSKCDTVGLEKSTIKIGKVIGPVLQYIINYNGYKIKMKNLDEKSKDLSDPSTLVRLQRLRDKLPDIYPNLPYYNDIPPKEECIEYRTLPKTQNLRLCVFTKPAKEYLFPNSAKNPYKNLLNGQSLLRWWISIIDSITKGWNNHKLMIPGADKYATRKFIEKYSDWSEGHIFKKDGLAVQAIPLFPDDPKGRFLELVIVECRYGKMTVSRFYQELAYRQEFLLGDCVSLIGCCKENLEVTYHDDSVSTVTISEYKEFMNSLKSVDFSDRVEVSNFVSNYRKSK
SIRT5 block: inhibitors of human sirtuin-5 desuccinylase. Q9NXA8. Purified SirT5, succinyl-peptide AMC, trypsin-coupled fluorescence. inhibition, % at 15 µM. 330,000 tested, 1.1% active. AID 652115; in the data active means inhibition above about 15%; inconclusive means no clear call, values can overlap the other calls
Starred values were filed as active, the others as inactive; ! = a repeat was not active.

Cc1c(Cc2ccc3c(c2)OCO3)sc(NC(=O)c2ccccc2)c1C(N)=O was read as ERp5 block 2.3, DENV2 CPE 0.4, Rtt109 Vps75 -7.8 and SIRT5 block 20.2*.
For CCCN=C1N(CC)C[C@@H]2[C@@H]3C(=O)N(C)C(=O)[C@@H]3[C@](CC)(C(=O)OC)N12 the results were ERp5 block -19.6, PDI inh 23.0, DENV2 CPE 27.9*, Rtt109 Vps75 -6.2 and SIRT5 block -3.7.
CCC(=O)Nc1ccc2c(c1)C(=O)N(C)C[C@H](OC)[C@@H](C)CN(C(=O)CC)[C@@H](C)CO2 was read as ERp5 block 1.3, DENV2 CPE 62.6* and SIRT5 block 2.2.
OCCc1ccc(NCCc2cccs2)cc1 was read as ERp5 block -4.5, DENV2 CPE 20.9* and SIRT5 block 6.3.
For C[C@@H]1CN([C@H](C)CO)C(=O)c2cccc(NS(=O)(=O)c3ccccc3)c2O[C@H]1CN(C)CC1CCCCC1 the results were ERp5 block -3.0, DENV2 CPE -4.8 and SIRT5 block 3.4.
Screening COc1cccc(C(=O)Nc2ccc3nc4n(c(=O)c3c2)CCCC4)c1 returned ERp5 block 6.1, PDI inh -3.1, DENV2 CPE 17.8, Rtt109 Vps75 -1.2 and SIRT5 block -3.4.
`CCNC(=O)Nc1ccc2c(c1)C(=O)N(C)[C@H]1CC[C@@H](CC(=O)NCC3CCCCC3)O[C@H]1CO2` gave ERp5 block -4.1, DENV2 CPE 13.9 and SIRT5 block 0.1.
For CC(C)NC(=O)Nc1ccc2c(c1)C(=O)N([C@H](C)CO)C[C@@H](C)[C@@H](CN(C)Cc1ccc(-c3ccccc3)cc1)O2 the results were ERp5 block 0.7, DENV2 CPE 8.8 and SIRT5 block 15.5*.
O=c1c(O[C@H]2O[C@@H](CO)[C@H](O)[C@@H](O)[C@@H]2O)c(-c2ccc(O)cc2)oc2cc(O)cc(O)c12 was read as ERp5 block 3.8, PDI inh 63.0*, DENV2 CPE -42.6 and Rtt109 Vps75 13.4.
COc1ccccc1-c1ccc2n(c1=O)C[C@H]1[C@H](CO)[C@@H](C(=O)N(C)C)N(CC3CCOCC3)[C@@H]21 was read as ERp5 block -4.3, DENV2 CPE 6.7 and SIRT5 block 0.6.
`COc1ccc(NC(=O)N(C)C[C@H]2Oc3c(NC(=O)Nc4ccccc4)cccc3C(=O)N([C@@H](C)CO)C[C@H]2C)cc1` gave ERp5 block -7.2, DENV2 CPE -4.2 and SIRT5 block 6.3.
For O=C(C[C@@H]1CC[C@H](NC(=O)C2CCOCC2)[C@H](CO)O1)NCC1CC1 the results were ERp5 block -4.8, DENV2 CPE 10.5 and SIRT5 block -1.9.
Screening CCn1cnc2c(Nc3cc(F)cc(F)c3)nc(C#N)nc21 returned ERp5 block -8.5, PDI inh 0.4, DENV2 CPE -0.5, Rtt109 Vps75 8.8 and SIRT5 block 0.2.
For CCN1CC(=O)N2[C@H](C1)[C@H](c1ccc(Br)cc1)[C@@H]2CO the results were ERp5 block 7.8, DENV2 CPE 10.5 and SIRT5 block 1.8.
`Cc1ccccc1NC1=C(Cl)C(=O)N(C2CCCCC2)C1=O` gave PDI inh -6.2 and Rtt109 Vps75 -3.5.
Screening Cc1ccc(SCC(=O)NC2CC2)cc1 returned ERp5 block 4.9, PDI inh -3.3, DENV2 CPE -5.5, Rtt109 Vps75 0.7 and SIRT5 block -1.9.
Screening CCCCC[C@@H](/C=C/C1C(=O)C=C[C@H]1C/C=C\CCCC(=O)OC)OC(C)=O (stereo not given in full) returned ERp5 block 1.8, PDI inh 8.3, DENV2 CPE 25.4*, Rtt109 Vps75 -2.4 and SIRT5 block 3.3.
`Cc1ccc(C(=O)COC(=O)c2cnccn2)cc1` gave PDI inh -0.5 and Rtt109 Vps75 3.7.
`C[C@H]1CN([C@@H](C)CO)S(=O)(=O)c2ccc(Br)cc2O[C@H]1CN(C)Cc1ccc(F)cc1` gave ERp5 block 2.5, PDI inh -1.4, DENV2 CPE 40.7*! and SIRT5 block -6.0.
For C[C@@H]1CN([C@H](C)CO)C(=O)Cc2cc(NS(=O)(=O)c3ccc(F)cc3)ccc2O[C@@H]1CN(C)C(=O)NC1CCCCC1 the results were ERp5 block -1.0, DENV2 CPE -2.2 and SIRT5 block -3.5.
`COc1ccc(CNC(=O)C(c2ccco2)N(C(=O)Cc2cccs2)c2cccnc2)cc1` (stereo not given) gave ERp5 block -1.7, PDI inh -0.6, DENV2 CPE 6.7, Rtt109 Vps75 4.6 and SIRT5 block 34.7*.
Screening CCC(=O)N1CC(=O)N2[C@@H](CO)[C@@H](c3ccc(C#CC4CCCCC4)cc3)[C@@H]2C1 returned ERp5 block 1.4, DENV2 CPE -5.0 and SIRT5 block -1.6.
C[C@H](CO)N1C[C@H](C)[C@H](CN(C)Cc2ccc(C(=O)O)cc2)Oc2c(NS(=O)(=O)c3cn(C)cn3)cccc2C1=O was read as ERp5 block -2.9, DENV2 CPE 18.0 and SIRT5 block 10.9.
For C[C@@H]1CN([C@@H](C)CO)C(=O)c2cc(NC(=O)NC3CCCCC3)ccc2O[C@@H](C)CCCCO[C@H]1CN(C)C(=O)Cc1ccccc1 the results were DENV2 CPE -19.1.
Screening CCCN1C[C@@H](C)[C@H](OC)CN(C)C(=O)c2ccc(NC(=O)c3cccc(F)c3)cc2OC[C@H]1C returned ERp5 block 1.4, DENV2 CPE -14.7 and SIRT5 block 6.4.
`O=C(C[C@H]1CC[C@H]2[C@@H](COC[C@@H](O)CN2C(=O)Nc2ccc(Cl)c(Cl)c2)O1)NCc1ccc(Cl)cc1` gave ERp5 block 0.1, DENV2 CPE 28.9* and SIRT5 block -1.9.
`O=C(NC1CCCCC1)N1CC(=O)N2[C@H](C1)[C@H](c1ccc(/C=C/c3ccccc3)cc1)[C@@H]2CO` gave ERp5 block -3.3, DENV2 CPE -3.6 and SIRT5 block 0.9.
CC(=O)c1ccc(OC(C)C(=O)NC2CCCCC2C)cc1 (stereo not given) was read as ERp5 block 1.6, PDI inh -1.4, DENV2 CPE 66.7*, Rtt109 Vps75 -1.1 and SIRT5 block -0.6.
For CN1C(=O)c2cc(NC(=O)c3ccccc3F)ccc2OC[C@H]2O[C@H](CC(=O)NCc3ccc4c(c3)OCO4)CC[C@@H]21 the results were ERp5 block -3.5, DENV2 CPE -0.3 and SIRT5 block -3.7.
`O=C(Cc1ccccc1)N1CC2(C1)[C@@H](c1ccccc1)[C@@H](CO)N2S(=O)(=O)Cc1ccccc1` gave ERp5 block 7.8, DENV2 CPE 35.3* and SIRT5 block -1.4.

Screening data deposited in PubChem by Broad Institute.
